In PubChem BioAssay (NCATS):
Several values for one entry are separate records, joined by “and”; a condition that tells them apart may be missing. Equal entries are not always repeated. Results filed as inconclusive are left out. Activity calls are given as the source filed them. The call rests on the fitted dose curve; in most records, active means well fitted inhibition curve with a large enough effect; inconclusive means small, poorly fitted or top-dose-only effect; inactive means no such curve, though single readings can be large or run the other way.

Test: Primary qHTS for inhibitors of nuclear receptor binding SET domain protein 2 (NSD2) in an RCH-ACV wild type WT cells (2C) (AID 1645877); further: nearly all actives have a fitted effect of over 70% in size
Details: RCH-ACV (leukaemia line) NSD2 WT (2C) viability, CellTiter-Glo, 72 h; series mostly up to 44.9 µM; activity change, negative = cell killing: at the top concentration
On the % scale 0 is the no-effect control and ±100 the full control effect; potency means the concentration at half of the fitted maximal effect.

Structure (SMILES)	Potency	activity change, negative = cell killing	outcome
COc1cc(-c2ncn(/C=C\C(=O)OC(C)C)n2)cc(C(F)(F)F)c1	0.129 µM (active)	–	–
O=C(CCCCN1CCOCC1)Nc1ccc(-c2cccnc2)cc1	–	-9.82% (inactive)	–
C/C(=C\CCC(C)CCO)C(=O)O[C@@H]1[C@@H](O)[C@H](OC2OC=C(C(=O)O)C3CCC(C)(O)C23)O[C@H](CO)[C@H]1O (some centres not stated)	–	-5.76% [at 17.3 µM] (inactive)	–
CC(C)S(=O)(=O)NC[C@H](C)c1ccc(NC(=O)c2cc(F)cc(F)c2)cc1	–	-9.43% (inactive)	–
CC1=C(C(=O)O)/C(=C\CO[C@@H]2O[C@H](CO)[C@@H](O)[C@H](O)[C@H]2O)C(OC(=O)/C=C/c2ccc(O)cc2)C1 (some centres not stated)	–	-7.9% [at 17.3 µM] (inactive)	–
Cc1cc(C(N)=O)ccc1-n1c(CCC(=O)O)ccc1-c1ccc(-n2ccnc2)cc1	–	-1.25% (inactive)	–
CCC1=CC2CN(C1)Cc1c([nH]c3ccccc13)[C@@](C(=O)OC)(c1cc3c(cc1OC)N(C)[C@H]1[C@@](O)(C(=O)OC)[C@H](OC(C)=O)[C@]4(CC)C=CCN5CC[C@]31[C@@H]54)C2 (some centres not stated)	0.0317 µM (active)	–	–
Cc1nc(C)c(-c2ccc(C3CCC(CC(=O)O)CC3)cc2)nc1C(N)=O (configuration not stated)	–	-30.9% (inactive)	–
CC(=O)N1CCN(C(=O)Cc2ccc(Nc3ncc(F)c(Nc4ccc(C(=O)Nc5ccccc5Cl)cc4)n3)cc2)CC1	2.05 µM (active)	–	–
O=C(O)CCCCCC[C@H]1C(=O)NC(=O)N1CC[C@@H](O)C1CCCCC1	–	-30.3% (inactive)	–
CC1=CC(=O)CC(C)(C)[C@H]1/C=C/C(CO)O[C@@H]1O[C@H](CO)[C@@H](O)[C@H](O)[C@H]1O (some centres not stated)	–	-8.01% (inactive)	–
CC(C)(C)c1ccc(S(=O)(=O)NCc2ccc(C(=O)Nc3cccnc3)cc2)cc1	0.163 µM (active)	–	–
COc1cc(C(=O)OC[C@@]2(O)CO[C@@H](O[C@H]3[C@H](Oc4ccc(C(=O)O)cc4OC)O[C@H](CO)[C@@H](O)[C@@H]3O)[C@@H]2O)ccc1O	–	-3.09% [at 17.3 µM] (inactive)	–
COC1C(CO)OC(n2cnc3c(=O)[nH]cnc32)C1O (configuration not stated)	–	-21% (inactive)	–
CCCOc1ccc(-c2nc(OC)c3ccccc3n2)cc1	–	2.52% (inactive)	–
C=C(C)C(=O)O[C@H]1CC2=CC(C/C(C)=C\[C@H]3OC(=O)C(=C)[C@H]13)OC2=O (some centres not stated)	3.58 µM (active)	–	–

Structure (SMILES)	Potency	activity change, negative = cell killing	outcome
C/C=C1\[C@H](OC2OC(COC3OC(CO)C(O)C(O)C3O)C(O)C(O)C2O)OC=C(C(=O)OC)[C@H]1CC(=O)OCCc1ccc(O)cc1 (some centres not stated)	–	-15.7% [at 17.3 µM] (inactive)	–
OC[C@H]1O[C@@H](OC(CCCCc2ccc(O)cc2)CCc2ccc(O)cc2)[C@H](O)[C@@H](O)[C@@H]1O (some centres not stated)	–	-81.3% [at 17.3 µM] (inactive)	–
C=C1CC23CC1CCC2C12OC(=O)C(C)(CCC1O)C2C3C(=O)O (configuration not stated)	–	-4.13% (inactive)	–
Cc1ccc(C(=O)N(CCCN)C(c2oc3cc(Cl)ccc3c(=O)c2Cc2ccccc2)C(C)C)cc1 (configuration not stated)	–	-97.4% (inactive)	–
O=C(O[C@H]1[C@@H]2C[C@@H]3OC[C@](O)([C@@H]1Cl)[C@H]2C(O[C@@H]1O[C@H](CO)[C@@H](O)[C@H](O)[C@H]1O)O3)c1ccc(O)c(O)c1 (some centres not stated)	–	3.46% [at 17.3 µM] (inactive)	–
O=C(O)c1cc(I)ccc1NC(=O)[C@H](Cc1ccccc1)NCc1ccccc1	–	-12.6% (inactive)	–
CC(C)=CCC[C@](C)(O)[C@H]1CC[C@]2(C)[C@@H]1[C@H](O)CC1[C@@]3(C)CC[C@H](O)C(C)(C)C3[C@@H](O[C@@H]3O[C@H](CO)[C@@H](O)[C@H](O)[C@H]3O[C@@H]3OC[C@@H](O)[C@H](O)[C@H]3O)C[C@]12C (some centres not stated)	–	–	inactive [at 17.3 µM]
c1ccc(-c2csc(N3CCOCC3)n2)cc1	–	2.36% (inactive)	–
C=C(C)C(=O)OC1C(OC(C)=O)/C(C=O)=C\CC/C(CO)=C/C2OC(=O)C(=C)C21 (configuration not stated)	1.42 µM (active)	–	–
Nc1ccc(/C=C/C(=O)NCc2cc3cc(-c4ccc(C(=O)N5CCC(F)(F)CC5)cc4)cc(-c4ccc(F)cc4)c3o2)cn1	332 nM (active) and 206 nM (active)	–	–
CCCCNc1ncc2c(-c3ccc(F)cc3)nn(CC3CCC(N)CC3)c2n1 (configuration not stated)	1.62 µM (active)	–	–
CC(C)c1ccc(CO)cc1O[C@@H]1O[C@H](CO)[C@@H](O)[C@H](O)[C@H]1O	–	0.39% (inactive)	–
C[C@H]1[C@H](O)O[C@@H]2O[C@@]3(C)CC[C@H]4[C@H](C)CC[C@@H]1[C@@]24OO3	0.833 µM (active)	–	–
COC(=O)c1cc(OC)cc(OC)c1C(=O)c1c(OC)cc2c(c1O)C1CCCC(C)(O2)O1 (configuration not stated)	–	–	inactive [at 17.3 µM]
CC(C)(O)/C=C/C1=CC(=O)[C@@](C)(O)C[C@H]1O	–	-23.5% (inactive)	–
CCCC(=O)C1CCN(c2ncnc3c2CN(C(=O)c2ccc(-c4ccccc4)cc2)CC3)CC1	20.5 µM (active)	–	–
